# From the supplement of paper PMC6411743
# ± gives the standard deviation of the averaged measurements. About 5,400 targets were measured; listed, in parts, are those with the largest changes and a random draw of the rest.
# Compound: Nc1nc2c(ncn2[C@@H]2O[C@H](COP(=O)(O)OP(=O)(O)OP(=O)(O)O)[C@@H](O)[C@H]2O)c(=O)[nH]1 [guanosine triphosphate]
# Assay: NP40-soluble protein abundance relative to vehicle (solubility fold change) (ratio); higher = more soluble protein in presence of GTP
# Outline: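 Jurkat crude lysate (Dounce-homogenised) was treated with eight concentrations from 0.1 to 10 mM for 10 min at room temperature, then 3 min at 37 °C. It was solubilised with 0.8% NP40 and benzonase (60 min, 4 °C) and ultracentrifuged, and the supernatant was TMT-labelled for LC-MS/MS. Intensities were vsn-normalised, and the value is the fold change against the NP40-processed vehicle per replicate, from three independent experiments.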
# Chain of UniProt Q9NVF7 (Q9NVF7 whole entry): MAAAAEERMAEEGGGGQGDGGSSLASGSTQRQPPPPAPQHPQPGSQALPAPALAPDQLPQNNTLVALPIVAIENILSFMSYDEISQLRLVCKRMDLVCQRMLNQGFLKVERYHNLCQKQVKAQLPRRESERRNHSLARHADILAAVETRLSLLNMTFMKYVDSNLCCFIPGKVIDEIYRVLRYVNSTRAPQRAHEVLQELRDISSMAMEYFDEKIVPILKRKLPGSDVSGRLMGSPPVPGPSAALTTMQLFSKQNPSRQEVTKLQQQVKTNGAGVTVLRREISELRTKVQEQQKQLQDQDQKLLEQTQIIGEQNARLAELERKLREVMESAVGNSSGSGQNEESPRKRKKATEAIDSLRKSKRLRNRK
# Chain of UniProt Q9UJX6 (Q9UJX6 whole entry): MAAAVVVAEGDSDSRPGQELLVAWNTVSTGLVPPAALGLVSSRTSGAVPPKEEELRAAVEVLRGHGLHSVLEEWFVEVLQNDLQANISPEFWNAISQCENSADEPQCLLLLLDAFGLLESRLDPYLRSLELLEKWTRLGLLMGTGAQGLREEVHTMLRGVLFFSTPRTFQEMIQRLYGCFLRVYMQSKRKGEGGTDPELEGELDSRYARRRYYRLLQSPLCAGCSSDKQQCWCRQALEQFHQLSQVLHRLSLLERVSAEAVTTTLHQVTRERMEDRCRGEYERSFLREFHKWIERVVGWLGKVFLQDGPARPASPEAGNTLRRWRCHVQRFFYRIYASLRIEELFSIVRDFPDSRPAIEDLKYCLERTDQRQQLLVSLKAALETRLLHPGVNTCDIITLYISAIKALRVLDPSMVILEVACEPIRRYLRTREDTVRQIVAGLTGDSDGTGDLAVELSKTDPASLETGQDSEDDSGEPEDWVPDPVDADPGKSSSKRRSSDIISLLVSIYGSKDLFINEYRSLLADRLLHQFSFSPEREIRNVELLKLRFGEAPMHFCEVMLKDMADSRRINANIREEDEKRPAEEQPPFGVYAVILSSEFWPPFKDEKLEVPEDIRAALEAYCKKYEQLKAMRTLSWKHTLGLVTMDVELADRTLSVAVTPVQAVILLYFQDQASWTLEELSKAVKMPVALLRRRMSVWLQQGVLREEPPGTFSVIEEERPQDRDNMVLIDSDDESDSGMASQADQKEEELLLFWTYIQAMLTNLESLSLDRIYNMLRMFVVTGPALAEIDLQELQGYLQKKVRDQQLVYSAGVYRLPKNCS
# Chain of UniProt Q92804 (Q92804 whole entry): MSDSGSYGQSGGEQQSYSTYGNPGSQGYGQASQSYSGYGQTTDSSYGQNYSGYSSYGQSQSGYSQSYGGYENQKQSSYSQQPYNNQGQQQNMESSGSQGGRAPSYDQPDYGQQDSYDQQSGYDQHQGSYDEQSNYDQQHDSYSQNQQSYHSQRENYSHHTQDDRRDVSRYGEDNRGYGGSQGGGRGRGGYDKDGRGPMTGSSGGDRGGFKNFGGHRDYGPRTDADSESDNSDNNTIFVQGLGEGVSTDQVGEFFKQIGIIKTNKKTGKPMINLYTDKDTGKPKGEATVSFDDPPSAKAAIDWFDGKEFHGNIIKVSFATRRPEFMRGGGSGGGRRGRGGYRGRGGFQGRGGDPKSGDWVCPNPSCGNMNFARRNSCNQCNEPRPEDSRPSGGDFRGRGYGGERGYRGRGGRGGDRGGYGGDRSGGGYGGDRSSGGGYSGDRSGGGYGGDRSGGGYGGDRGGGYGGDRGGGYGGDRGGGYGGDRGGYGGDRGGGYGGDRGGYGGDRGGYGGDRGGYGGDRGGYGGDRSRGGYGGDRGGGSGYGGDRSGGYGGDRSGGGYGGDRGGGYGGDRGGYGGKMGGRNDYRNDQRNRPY
# Chain of UniProt Q9Y3E2 (Q9Y3E2 whole entry): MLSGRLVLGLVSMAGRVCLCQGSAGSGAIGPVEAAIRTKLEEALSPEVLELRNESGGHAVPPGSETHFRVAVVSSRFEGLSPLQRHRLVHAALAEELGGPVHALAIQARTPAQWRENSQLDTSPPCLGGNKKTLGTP
# Chain of UniProt Q9Y2U8 (Q9Y2U8 whole entry): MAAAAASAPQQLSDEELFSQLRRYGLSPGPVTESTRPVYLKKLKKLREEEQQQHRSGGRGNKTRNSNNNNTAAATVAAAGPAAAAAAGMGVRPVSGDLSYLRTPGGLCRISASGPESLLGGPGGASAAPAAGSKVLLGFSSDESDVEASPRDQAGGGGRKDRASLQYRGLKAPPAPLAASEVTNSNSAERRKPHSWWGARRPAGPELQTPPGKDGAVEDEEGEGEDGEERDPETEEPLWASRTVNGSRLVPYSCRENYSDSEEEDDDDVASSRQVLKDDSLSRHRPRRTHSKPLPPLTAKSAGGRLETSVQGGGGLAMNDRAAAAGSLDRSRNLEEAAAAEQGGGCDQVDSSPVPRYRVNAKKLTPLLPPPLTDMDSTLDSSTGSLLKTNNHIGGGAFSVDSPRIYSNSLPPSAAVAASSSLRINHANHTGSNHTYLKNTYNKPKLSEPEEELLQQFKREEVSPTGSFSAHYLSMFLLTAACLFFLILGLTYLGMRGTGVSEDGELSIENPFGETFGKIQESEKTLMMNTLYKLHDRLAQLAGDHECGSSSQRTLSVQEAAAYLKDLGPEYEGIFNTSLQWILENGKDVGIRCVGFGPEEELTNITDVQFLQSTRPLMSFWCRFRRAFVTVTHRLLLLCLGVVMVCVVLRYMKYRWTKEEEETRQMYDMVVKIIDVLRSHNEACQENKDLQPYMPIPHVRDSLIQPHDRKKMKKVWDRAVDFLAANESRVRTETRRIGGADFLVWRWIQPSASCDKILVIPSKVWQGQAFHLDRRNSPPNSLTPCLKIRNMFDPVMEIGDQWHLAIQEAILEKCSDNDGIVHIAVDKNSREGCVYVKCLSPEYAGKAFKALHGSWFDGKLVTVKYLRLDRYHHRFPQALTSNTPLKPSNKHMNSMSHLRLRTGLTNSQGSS
# Chain of UniProt Q9ULV4 (Q9ULV4 whole entry): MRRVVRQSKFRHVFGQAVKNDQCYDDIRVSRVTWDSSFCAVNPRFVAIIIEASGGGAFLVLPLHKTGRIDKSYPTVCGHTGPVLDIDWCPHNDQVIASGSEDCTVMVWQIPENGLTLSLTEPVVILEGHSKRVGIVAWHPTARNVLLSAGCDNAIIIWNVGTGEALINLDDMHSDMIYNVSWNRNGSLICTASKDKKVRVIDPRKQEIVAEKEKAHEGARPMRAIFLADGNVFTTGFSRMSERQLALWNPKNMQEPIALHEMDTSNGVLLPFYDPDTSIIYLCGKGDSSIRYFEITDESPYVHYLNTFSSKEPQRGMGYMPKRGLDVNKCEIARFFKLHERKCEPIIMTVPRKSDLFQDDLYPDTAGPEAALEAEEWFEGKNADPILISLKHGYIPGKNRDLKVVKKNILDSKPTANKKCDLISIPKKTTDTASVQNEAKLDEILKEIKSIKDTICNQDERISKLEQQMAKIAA
# Chain of UniProt Q969H8 (Q969H8 whole entry): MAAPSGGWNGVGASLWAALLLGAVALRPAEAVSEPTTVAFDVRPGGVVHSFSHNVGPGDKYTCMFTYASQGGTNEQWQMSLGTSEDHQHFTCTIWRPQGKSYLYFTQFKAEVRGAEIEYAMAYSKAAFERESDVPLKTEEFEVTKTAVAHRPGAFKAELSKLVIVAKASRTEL
# Chain of UniProt Q9UBS4 (Q9UBS4 whole entry): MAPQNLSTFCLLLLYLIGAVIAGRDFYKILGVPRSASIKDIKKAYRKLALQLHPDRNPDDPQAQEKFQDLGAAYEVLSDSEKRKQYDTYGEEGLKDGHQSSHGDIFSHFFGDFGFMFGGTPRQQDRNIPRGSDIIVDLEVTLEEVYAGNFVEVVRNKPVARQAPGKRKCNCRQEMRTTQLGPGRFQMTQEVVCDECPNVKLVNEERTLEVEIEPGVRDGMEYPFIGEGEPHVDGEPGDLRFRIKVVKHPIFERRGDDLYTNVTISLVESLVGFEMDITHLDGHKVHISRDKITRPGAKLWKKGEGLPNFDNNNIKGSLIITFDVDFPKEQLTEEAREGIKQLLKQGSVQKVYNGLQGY
# Chain of UniProt Q9NVG8 (Q9NVG8 whole entry): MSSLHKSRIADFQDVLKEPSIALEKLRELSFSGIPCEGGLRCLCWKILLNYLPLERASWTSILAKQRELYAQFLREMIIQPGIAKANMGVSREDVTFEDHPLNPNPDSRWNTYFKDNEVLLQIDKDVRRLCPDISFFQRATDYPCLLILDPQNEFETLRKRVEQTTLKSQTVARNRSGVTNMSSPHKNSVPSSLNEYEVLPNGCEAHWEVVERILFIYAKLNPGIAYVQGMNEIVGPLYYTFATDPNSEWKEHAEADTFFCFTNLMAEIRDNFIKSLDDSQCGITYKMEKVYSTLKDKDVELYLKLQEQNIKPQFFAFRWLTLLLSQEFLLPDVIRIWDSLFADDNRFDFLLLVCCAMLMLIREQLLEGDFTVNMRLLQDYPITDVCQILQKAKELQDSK
# Chain of UniProt Q9NX40 (Q9NX40 whole entry): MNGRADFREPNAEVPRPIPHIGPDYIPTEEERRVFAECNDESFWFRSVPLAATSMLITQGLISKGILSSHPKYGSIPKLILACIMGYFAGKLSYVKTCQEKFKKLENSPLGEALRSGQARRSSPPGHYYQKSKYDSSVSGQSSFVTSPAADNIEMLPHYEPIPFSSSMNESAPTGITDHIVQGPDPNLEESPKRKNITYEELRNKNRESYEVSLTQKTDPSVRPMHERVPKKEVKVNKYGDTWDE
# Chain of UniProt Q9NX24 (Q9NX24 whole entry): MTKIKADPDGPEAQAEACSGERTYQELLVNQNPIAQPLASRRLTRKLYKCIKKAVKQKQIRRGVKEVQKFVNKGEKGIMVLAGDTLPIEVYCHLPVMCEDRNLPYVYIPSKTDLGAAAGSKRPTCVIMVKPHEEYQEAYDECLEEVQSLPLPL
# Chain of UniProt Q9BTE7 (Q9BTE7 whole entry): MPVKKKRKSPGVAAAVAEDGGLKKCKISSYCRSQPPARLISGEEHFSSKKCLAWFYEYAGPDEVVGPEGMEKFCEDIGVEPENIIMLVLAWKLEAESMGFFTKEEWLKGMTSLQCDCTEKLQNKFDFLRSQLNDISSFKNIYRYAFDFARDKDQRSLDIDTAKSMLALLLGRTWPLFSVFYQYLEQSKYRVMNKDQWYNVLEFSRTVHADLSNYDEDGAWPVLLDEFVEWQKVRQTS
Target,NP40-soluble protein abundance (concentration: 0.1mM),NP40-soluble protein abundance (concentration: 0.5mM),NP40-soluble protein abundance (concentration: 1mM),NP40-soluble protein abundance (concentration: 2mM),NP40-soluble protein abundance (concentration: 4mM),NP40-soluble protein abundance (concentration: 6mM),NP40-soluble protein abundance (concentration: 8mM),NP40-soluble protein abundance (concentration: 10mM)
UniProt Q92804|Q92804-2,0.976 ± 0.03,1.048 ± 0.0095,1.18 ± 0.09,1.35 ± 0.14,1.56 ± 0.22,1.73 ± 0.28,2.08 ± 0.35,2.59 ± 0.54
UniProt Q9Y4P8|Q9Y4P8-4|Q9Y4P8-6,1.04 ± 0.11,1.01 ± 0.028,0.976 ± 0.11,0.961 ± 0.1,0.959 ± 0.1,0.959 ± 0.053,0.954 ± 0.042,0.896 ± 0.021
PEF1 (UniProt Q9UBV8),0.946 ± 0.077,0.888 ± 0.036,0.995 ± 0.1,0.994 ± 0.043,1.03 ± 0.076,0.993 ± 0.063,0.891 ± 0.084,1.02 ± 0.14
OCIAD1 (UniProt Q9NX40),0.922 ± 0.025,0.9 ± 0.044,1.01 ± 0.016,0.982 ± 0.058,0.971 ± 0.072,0.956 ± 0.053,0.956 ± 0.034,0.974 ± 0.037
DDX21 (UniProt Q9NR30),1.11 ± 0.027,1.1 ± 0.048,1.18 ± 0.026,1.32 ± 0.019,1.56 ± 0.018,1.82 ± 0.028,2.13 ± 0.038,2.698 ± 0.024
NAT10 (UniProt Q9H0A0),1.07 ± 0.065,1.04 ± 0.061,1.02 ± 0.063,1.07 ± 0.065,1.2 ± 0.079,1.31 ± 0.085,1.37 ± 0.077,1.59 ± 0.11
DNAJB11 (UniProt Q9UBS4),1.01 ± 0.027,1.02 ± 0.048,1.03 ± 0.059,1 ± 0.048,1.01 ± 0.051,1.02 ± 0.046,1.005 ± 0.0044,0.982 ± 0.029
BOLA1 (UniProt Q9Y3E2),0.909 ± 0.069,0.941 ± 0.075,0.943 ± 0.06,0.943 ± 0.028,0.908 ± 0.073,0.933 ± 0.059,0.903 ± 0.038,1.04 ± 0.055
SUCLG2 (UniProt Q96I99),0.959 ± 0.049,0.966 ± 0.053,0.933 ± 0.043,0.901 ± 0.06,0.889 ± 0.059,0.889 ± 0.052,0.886 ± 0.048,0.871 ± 0.068
UniProt Q9UJX6|Q9UJX6-2,1.3 ± 0.28,1.33 ± 0.37,1.18 ± 0.28,1.26 ± 0.47,1.3 ± 0.37,1.25 ± 0.46,1.12 ± 0.31,1.22 ± 0.48
UniProt Q9Y2A7|Q9Y2A7-2,0.9505 ± 0.0043,1.002 ± 0.0081,0.972 ± 0.055,0.982 ± 0.015,0.991 ± 0.034,0.9641 ± 0.0054,1.02 ± 0.026,0.973 ± 0.011
UniProt Q96ES7,1.21 ± 0.22,1.12 ± 0.13,1.25 ± 0.19,1.14 ± 0.12,1.26 ± 0.11,1.17 ± 0.11,1.38 ± 0.32,1.12 ± 0.096
FAM117A (UniProt Q9C073),1.31 ± 0.14,0.983 ± 0.018,1.28 ± 0.084,1.03 ± 0.024,1.1204 ± 7.8e-05,1.02 ± 0.037,1.1 ± 0.056,1.12 ± 0.086
UniProt Q9UJX5|Q9UJX5-3|Q9UJX5-2,1.2 ± 0.19,1.24 ± 0.3,1.15 ± 0.19,1.27 ± 0.23,1.25 ± 0.27,1.23 ± 0.32,1.2 ± 0.23,1.13 ± 0.17
LUC7L2 (UniProt Q9Y383),1.09 ± 0.11,1.4 ± 0.08,1.58 ± 0.098,1.54 ± 0.18,1.56 ± 0.12,1.66 ± 0.12,1.74 ± 0.15,1.7 ± 0.16
FBXO28 (UniProt Q9NVF7),1.09 ± 0.028,1.08 ± 0.13,1.28 ± 0.18,1.31 ± 0.099,1.39 ± 0.12,1.47 ± 0.12,1.42 ± 0.28,1.61 ± 0.25
UniProt Q9ULV4|Q9ULV4-2|Q9ULV4-3,0.986 ± 0.021,1.11 ± 0.089,1.16 ± 0.088,1.26 ± 0.17,1.42 ± 0.22,1.53 ± 0.3,1.67 ± 0.33,1.74 ± 0.36
DCUN1D5 (UniProt Q9BTE7),0.984 ± 0.048,0.929 ± 0.07,0.918 ± 0.076,0.916 ± 0.077,0.948 ± 0.027,0.883 ± 0.056,0.891 ± 0.069,0.883 ± 0.074
JARID2 (UniProt Q92833),0.971 ± 0.078,1.07 ± 0.11,1.09 ± 0.088,1.08 ± 0.087,1.05 ± 0.04,1.05 ± 0.088,1.18 ± 0.04,1.15 ± 0.026
DDX49 (UniProt Q9Y6V7),1.02 ± 0.056,1.01 ± 0.047,1.03 ± 0.026,1.05 ± 0.072,1.12 ± 0.037,1.19 ± 0.022,1.26 ± 0.076,1.21 ± 0.077
UniProt Q9NW08|Q9NW08-2,1.08 ± 0.03,1.13 ± 0.075,1.09 ± 0.12,1.15 ± 0.18,1.19 ± 0.16,1.16 ± 0.19,1.13 ± 0.18,1.09 ± 0.17
UniProt Q9NQS7|Q9NQS7-2,1.16 ± 0.11,1.2 ± 0.24,1.31 ± 0.089,1.28 ± 0.14,1.49 ± 0.21,1.6 ± 0.17,1.72 ± 0.11,1.97 ± 0.29
UniProt Q99707|Q99707-2,0.997 ± 0.019,1.01 ± 0.062,0.987 ± 0.015,1.01 ± 0.033,0.973 ± 0.022,0.965 ± 0.0072,0.928 ± 0.023,0.927 ± 0.029
NHP2 (UniProt Q9NX24),0.959 ± 0.056,0.942 ± 0.054,1.02 ± 0.069,1.09 ± 0.067,1.2 ± 0.096,1.39 ± 0.16,1.45 ± 0.16,1.75 ± 0.35
UniProt Q969H8,0.971 ± 0.023,0.949 ± 0.034,0.884 ± 0.026,0.85 ± 0.019,0.834 ± 0.05,0.853 ± 0.057,0.8 ± 0.046,0.764 ± 0.085
TBC1D13 (UniProt Q9NVG8),0.962 ± 0.036,0.985 ± 0.048,0.927 ± 0.046,0.896 ± 0.047,0.857 ± 0.071,0.866 ± 0.066,0.847 ± 0.1,0.822 ± 0.089
LEMD3 (UniProt Q9Y2U8),0.989 ± 0.049,1 ± 0.038,1.01 ± 0.037,1.01 ± 0.048,0.999 ± 0.036,0.985 ± 0.033,1.01 ± 0.049,0.985 ± 0.027
UniProt Q9BX67,1.04 ± 0.013,0.954 ± 0.065,0.965 ± 0.026,0.913 ± 0.066,0.905 ± 0.046,0.88 ± 0.086,0.953 ± 0.035,0.897 ± 0.06
